# TDP1 cell CPT: DT40-hTDP1 cell growth loss with CPT. chicken DT40 Tdp1-/-;hTDP1 cells + 20 nM CPT, ATP luminescence, 48 h. Potency, µM (highest dose often 46.2 µM), without a hit: top-dose activity change, negative = growth inhibition, actives largely listed as inhibitors. 420,000 compounds, 12% hits. AID 686979; note: nearly all actives have a fitted effect of over 55% in size
#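 Chicken DT40 Tdp1-/- cells stably complemented with human TDP1 were seeded at 400 cells/well in medium containing 20 nM camptothecin, exposed to pin-transferred compounds, and grown at 37 °C for at least 48 hr. Viability was read as ATP luminescence.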
# HT1080-NT tox: kills 2HG-producing HT-1080-NT fibrosarcoma cells | HT-1080-NT fibrosarcoma viability, CellTiter-Glo ATP luminescence, 48 h | Potency, µM (doses to about 46.1 µM), inactives show at the highest dose activity, negative = less viability, actives largely listed as cytotoxic | 360,000 compounds, 1.6% hits | AID 686970;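 note: NT is the 2HG producing partner of a matched IDH1 knockdown line; 0% = DMSO-treated cells and -100% = media-only wells without cells; nearly all actives have a fitted effect of over 55% in size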
#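 Toxicity toward the 2HG-producing NT line was scored as %Activity, normalised to DMSO and no-cell wells, from CellTiter-Glo luminescence after 48 hours' treatment.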
# TDP1 cell noCPT: qHTS for Inhibitors of human tyrosyl-DNA phosphodiesterase 1 (TDP1): qHTS in cells in absence of CPT | DT40 Tdp1-/- hTDP1 cells, no CPT, ATP luminescence, 48 h | Potency, µM (highest dose often 46.2 µM), inactives show top-dose activity change, negative = growth inhibition, most hits filed as inhibitors | 420,000 compounds, 15% hits | AID 686978, 2013; note: nearly all actives have a fitted effect of over 55% in size
#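 Camptothecin absent (DMSO only). Human TDP1-complemented DT40 knockout cells, 400 cells/well, 37 °C for minimum 48 hr; ATP measured via CellTiter-Glo, 30 min dark incubation, luminescence.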
# KB-V1 MDR tox: kills drug-selected multidrug resistant KB-V1 cells | KB-V1 MDR cells viability, CellTiter-Glo, 72 h | Potency, µM (highest dose often 46.1 µM), hits mostly cytotoxic | 400,000 compounds, 3.4% hits | AID 1347076; note: nearly all actives have a fitted effect of over 60% in size
#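 qHTS viability screen in drug-selected KB-V1 MDR cells: 72 h compound treatment at 37 degrees C, ATP luminescence end point.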
# HT1080 IDH1KD tx: toxicity to HT-1080 IDH1 knockdown cells (counter line). HT-1080 IDH1 knockdown viability, ATP luminescence, 48 h. Potency, µM (series often up to 46.1 µM), for inactives: at the top dose activity, negative = toxicity, usual class: cytotoxic. 360,000 compounds, 2% hits. AID 686971;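 note: 0% = DMSO wells and -100% = cell-free medium wells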
#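 After a 2 h attachment period, IDH1KD HT-1080 cells took pin-transferred compound for 48 h at 37 °C; ATP-based luminescence after 10 min room-temperature reagent incubation reported viability.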
# KB-3-1 cytotox: kills parental KB-3-1 adenocarcinoma cells; AID 1347075; Potency, µM (top dose mostly 46.1 µM), most hits filed as cytotoxic; 400,000 compounds, 1.4% hits; KB-3-1 viability, CellTiter-Glo ATP luminescence, 72 h; note: nearly all actives have a fitted effect of over 60% in size
#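 Using CellTiter-Glo luminescence, growth of non-resistant KB-3-1 adenocarcinoma cells is assessed 72 h after pin-tool compound addition at 37 °C. Normalized responses across the concentration series yield fitted curves.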
# An asterisk follows results filed as active; i = inactive; ? = inconclusive; . = no result shown; [ ] = another dose, or the depositor's remark. Rows were chosen to be rich in hits. Some 19% of all compounds tested hit in one or more screens of this group. Calls come from the whole dose curve; as a rule, active = well fitted curve in the direction sought with a large enough effect; inconclusive = small, poorly fitted or top-dose-only effect, or another doubt; inactive = no such curve, though single readings can be large; an effect the other way counts as inactive or inconclusive. Unless noted, % is set by controls: 0 for no effect and ±100 for the full control effect; potency is the fitted concentration of half-maximal effect.
SMILES,TDP1 cell CPT,HT1080-NT tox,TDP1 cell noCPT,KB-V1 MDR tox,HT1080 IDH1KD tx,KB-3-1 cytotox
CC(=Nc1ccccc1)C1=C(O)C(Cc2ccccc2)NC1=O (centres undefined),0.012µM*,0.58µM*,0.0058µM*,i,?,0.0065µM*
COc1ccc(N2CCN(C(=O)c3cccc(S(=O)(=O)N4CCc5ccccc54)c3)CC2)cc1,?,-15%,15µM*,i,-21%,i
Cc1nnc(NC(=O)c2cccc(S(=O)(=O)N(C)c3cccc(Cl)c3)c2)s1,3%,2%,-3%,i,3%,i
C[C@@H](C(=O)Nc1nc(-c2ccccn2)cs1)N1C(=O)C2CCCCC2C1=O (some centres undefined),?,-26%,?,i,-2%[9.24 µM],?
Cc1cccc(Cc2nc3ccccc3[nH]2)c1,-20%,1%,?,i,2%,i
CC(C)C1/C(=N/O)CC(c2ccccc2)NC1c1ccccc1 (centres undefined),16µM*,?,21µM*,?,?,i
CN(C)CCN1CCN(C2CN(Cc3cn(Cc4ccc(F)cc4)nn3)S(=O)(=O)C2)CC1 (centres undefined),-5%,17%,-19%,i,23%,i
CN(C(=O)COc1ccccc1C(=O)NCCOc1ccccc1)c1ccccc1,2.3µM*,21µM*,2.3µM*,8.2µM*,?,15µM*
CC(O)C(NS(=O)(=O)c1ccc(Cl)cc1)C(=O)OCCOc1ccc(F)cc1 (centres undefined),?,-1%,?,i,-10%,i
N#Cc1nc(-c2cccc3ccccc23)oc1NCCN1CCCCC1,18µM*,?,16µM*,i,?,?
CC(C)(C)C(=O)N1CCN(c2nc3ccccc3s2)CC1,-23%,?,?,i,-11%,i
Cn1cccc1/C=N\NC(=O)Cc1ccc(Br)c2ccccc12,15µM*,-10%,10µM*,i,0%,i
C[C@@H](NC(=O)[C@@H]1CCCN1C(=O)[C@@H]1CCCN1)c1ccccc1,-16%,13%,-19%,i,5%,i
Cc1oc2c(cc(NS(=O)(=O)c3ccc(Br)cc3)c3ccccc32)c1C(=O)OCc1ccccc1,?,.,?,i,.,i
SCc1nc2ccccc2[nH]1,?,.,10µM*,?,.,?
CC1(C(=O)Nc2ccc3[nH]ncc3c2)CCN1C(=O)C/C=C/c1ccccc1 (centres undefined),?,-2%,18µM*,?,1%,i
COC(=O)[C@@]12C[C@@H](CC(=O)NCC34CC5CC(CC(C5)C3)C4)C(=O)N(Cc3ccc4c(c3)OCO4)C1=CCC(C)(C)C2,?,?,?,?,-26%,?
COCOCCn1cc(CN2CCS(=O)(=O)N(Cc3ccc(-c4ccc(F)cc4)cc3)C(CC(C)C)C2=O)nn1 (centres undefined),26µM*,?,15µM*,?,?,?
c1ccc(N2[C@@H]3c4ccccc4C[C@H]2c2ccccc23)cc1,20%,-22%,-21%,i,0%,?
NC(=O)CN(c1ccc([N+](=O)[O-])cc1)S(=O)(=O)c1ccccc1,9%,-1%,-3%,i,1%,i
Cc1ccc(-c2nc3c4ccccc4[nH]c(=O)n3n2)cc1,?,.,?,i,.,i
COc1ccc(OC)c(NC(=O)Nc2cnccn2)c1,-1%,17%,21%,i,3%,i
CCOC(=O)c1c(C)c(C(=O)NCCc2ccc(OC)cc2)c(C)n1CC,-8%,.,?,i,.,i
CSC[C@@H]1NC(=S)N(c2ccc(C)cc2)C1=O,5.2µM*,-8%,2.3µM*,i,3%,i
C=C(NC(=O)C(=C)NC(=O)c1csc(C2=NC3c4csc(n4)C4NC(=O)c5csc(n5)C(C(C)(O)C(C)O)NC(=O)C5CSC(=N5)/C(=C/C)NC(=O)C(C(C)O)NC(=O)c5csc(n5)C3(CC2)NC(=O)C(C)NC(=O)C(=C)NC(=O)C(=C)NC(=O)C(C(C)C)NC2C=Cc3c(C(C)O)cc(nc3C2O)C(=O)OC4C)n1)C(N)=O (centres undefined),1µM*,?,0.92µM*,?,5.2µM*,?
SMILES,TDP1 cell CPT,HT1080-NT tox,TDP1 cell noCPT,KB-V1 MDR tox,HT1080 IDH1KD tx,KB-3-1 cytotox
Cc1ccc(NC(=O)c2ccccc2OCC(=O)c2ccccc2)cc1,?,-11%,?,i,-18%,i
CC(C)c1ccc2oc(-c3cc(N)ccc3O)nc2c1,?,-10%,?,18µM*,-20%,i
COc1ccccc1NS(=O)(=O)c1cccc(C(=O)N2CCN(C/C=C/c3ccccc3)CC2)c1,21µM*,4%,21µM*,.,2%,.
O=C(CN1c2cccc3cccc(c23)S1(=O)=O)N1CCN(c2ccc(F)cc2)CC1,-26%,-6%,-16%,i,-1%,i
CCOC(=O)[C@]12CCCC=C1N(Cc1cccc3ccccc13)C(=O)[C@H](CC(=O)NCc1ccc(OC)c(OC)c1)C2,?,?,16µM*,6.5µM*,?,?
CCN1C(=O)/C(=C/c2nc3ccccc3c(=O)n2-c2ccc(C)cc2)c2ccccc21,23µM*,-1%,18µM*,i,-2%,?
COc1ccc(Br)cc1CNC(=O)CCSCc1ccc(Cl)cc1,?,.,26µM*,.,.,.
O=S(=O)(c1ccccc1)N1CCN=C1SCc1ccc(Cl)cc1,?,4%,18µM*,i,2%,i
O=C(CCc1nnc(Cc2c[nH]c3ccccc23)o1)NCC1CC12CCCCC2 (centres undefined),?,-11%,26µM*,i,-1%,i
CCOC(=O)Cc1nnc2c(Nc3ccc(C)cc3)nc3nonc3n12,-23%,-2%,-20%,i,-2%,i
Nc1nc2c(ncn2C2OC(CO)CC2O)c(=O)[nH]1 (centres undefined),0.92µM*,.,1.5µM*,.,.,.
CCc1c(C)nc(Nc2nc(C)c3ccc(OC)cc3n2)[nH]c1=O,?,7%,16µM*,i,0%,i
CCn1c(=S)sc2c(=O)n(CC(=O)NC(C)CCc3ccccc3)c(C)nc21 (centres undefined),?,10%,29µM*,i,7%,i
CCc1ccc2nc(N3CCN(C(=O)C(C)(C)C)CC3)sc2c1,?,-4%,18µM*,?,6%,i
CCN(Cc1ccccc1)C(=O)CN1C(=O)CSc2ccc(S(=O)(=O)N(CC)CC)cc21,?,.,?,i,.,i
COc1ccc(-c2nc3cnc(OC)nc3n(-c3ccc(OC)cc3)c2=O)cc1,1.3µM*,.,0.92µM*,.,.,.
CCN(CC)C(=O)C1=C(C)N(Cc2ccc(OC)cc2)C(=O)C(CC(=O)NCC2CCCCC2)C1 (centres undefined),?,-7%,21µM*,i,9%,i
